TDP1 block = inhibitors of human tyrosyl-DNA phosphodiesterase TDP1; Q9NUW8; recombinant TDP1, AlphaScreen DNA substrate cleavage; Potency, µM (highest dose often 130 µM), actives largely listed as inhibitors; 0.28% of 350,000 active; AID 485290; further: nearly all actives have a fitted effect of over 40% in size
Target sequence (Q9NUW8 whole entry, looked up): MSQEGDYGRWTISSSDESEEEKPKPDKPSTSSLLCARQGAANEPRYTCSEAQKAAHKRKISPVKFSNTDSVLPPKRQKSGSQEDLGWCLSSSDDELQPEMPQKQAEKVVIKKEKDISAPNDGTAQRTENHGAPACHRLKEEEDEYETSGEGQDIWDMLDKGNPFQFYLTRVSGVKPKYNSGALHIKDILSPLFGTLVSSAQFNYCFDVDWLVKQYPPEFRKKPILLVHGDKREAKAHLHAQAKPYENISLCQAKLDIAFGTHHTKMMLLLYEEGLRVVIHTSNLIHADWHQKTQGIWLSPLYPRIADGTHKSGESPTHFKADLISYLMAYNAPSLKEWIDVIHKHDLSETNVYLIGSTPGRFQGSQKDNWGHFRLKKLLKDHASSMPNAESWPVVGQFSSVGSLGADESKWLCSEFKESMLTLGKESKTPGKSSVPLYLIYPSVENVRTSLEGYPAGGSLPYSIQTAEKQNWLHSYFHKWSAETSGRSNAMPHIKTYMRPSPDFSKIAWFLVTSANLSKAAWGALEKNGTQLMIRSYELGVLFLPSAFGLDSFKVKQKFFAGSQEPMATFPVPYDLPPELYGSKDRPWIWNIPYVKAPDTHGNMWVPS
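AlphaScreen read-out: signal falls as enzyme removes the 3' tyrosine-FITC from a 5'-biotinylated DNA oligo (15 nM, 5 min, RT). Enzyme was E. coli-made recombinant Tdp1 at 1 nM, exposed to compound for 15 min beforehand; beads 10 ug/ml, 10 min.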
Tb PGK inh = inhibitors of T. brucei phosphoglycerate kinase | P07378 | PGK/GAPDH coupled, Kinase-Glo luminescence, 60 min | Potency, µM (top dose mostly 57.5 µM), hits mostly inhibitors | 0.043% of 380,000 active | AID 602233; further: nearly all actives have a fitted effect of over 60% in size
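Luminescent ATP detection (Kinase-Glo Plus) follows a 60-minute room-temperature incubation, with wells lacking PGK as controls. Buffer: 100 mM TEA (pH 7.6), 5 mM MgCl2, 0.01% Tween-20. Coupling enzyme GAPDH (100 nM final) supplies unstable 1,3-BPG in-well.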
FEN1 inh = inhibitors of human flap endonuclease 1; P39748; 0.35% of 390,000 active; AID 588795; Potency, µM (doses to about 114 µM), hits mostly inhibitors; Recombinant FEN1 flap cleavage, fluorescence, 15 min; further: nearly all actives have a fitted effect of over 65% in size
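With each library titrated from low to high concentration, compounds met 10 nM FEN1 for 15 min at room temperature before 50 nM substrate was added; readings at 0 and 15 min fed four-parameter Hill curve fits.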
APEX1 inh = inhibitors of human APE1 endonuclease. P27695. recombinant APE1, TAMRA/BHQ-2 abasic DNA cleavage fluorescence. 0.35% of 350,000 active. Potency, µM (titrated, usually from 65.8 µM), hits mostly inhibitors. AID 2517; further: nearly all actives have a fitted effect of over 55% in size
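Compound pre-exposure to 0.75 nM APE1, 15 min at ambient temperature. Reaction initiated with 50 nM TAMRA/BHQ-2 THF substrate, read immediately in kinetic mode, 525 nm excitation, 598 nm emission.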
Tb PFK inh-1 = T. brucei PFK enzyme inhibition; 0.17% of 330,000 active; Potency, µM (highest dose often 57.5 µM), most hits filed as inhibitors; O15648; T. brucei PFK, ADP-Glo luminescence; AID 485367; further: nearly all actives have a fitted effect of over 60% in size
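PFK 1.25 nM, F6P 0.5 mM, ATP 0.1 mM, 0.1 M TEA pH 8.0, 5 mM MgCl2, 0.01% Tween20, 0.1% BSA; 45 min RT. ADP-Glo readout. qHTS titration up to 57 uM; curves fitted, compounds curve-classed.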
PI4K2A block = PI4K2A (human) kinase inhibition | purified PI4K2A, ADP-Glo luminescence, 1 h; stronger effect = lower value | activity change, negative = inhibition, % at 76.9 µM | 0.13% of 420,000 active; in the data active means activity change below about -50%; inconclusive means mostly about -30% to -49%
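Compounds are screened against recombinant PI4K2A using PI as substrate and ATP, the latter dispensed at 300 microM. Reactions run one hour at ambient temperature before ADP-Glo detection; full inhibition defined by wells lacking enzyme.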
TbPFK ATP = Tb phosphofructokinase inhibition, orthogonal luminescence; Potency, µM (doses to about 57.5 µM); AID 504636; Tb PFK enzyme, ATP depletion, Kinase-Glo Plus luminescence; 47% of 1,100 active; shares compounds with Tb PFK inh-1; calls by dose curve; further: nearly all actives have a fitted effect of over 60% in size
Tb PFK inh-2 = T. brucei PFK enzyme inhibition, hit validation; shares compounds with Tb PFK inh-1; purified T. brucei PFK, ADP-Glo luminescence, 45 min; Potency, µM (titrated, usually from 57.5 µM), usual class: inhibitors; 41% of 1,100 active; further: nearly all actives have a fitted effect of over 60% in size
A number is an active result; [ ] = another dose, or the depositor's remark. Hits are enriched below; roughly 0.8% of the tested compounds scored in any of these assays. Unless noted, the call rests on the fitted dose curve; in most records, active means well fitted curve in the direction sought with a large enough effect; inconclusive means small, poorly fitted or top-dose-only effect, or another doubt; inactive means no such curve, though single readings can be large; an effect the other way counts as inactive or inconclusive.

`O=C(Cc1ccc(Br)cc1)N/N=C/c1ccc(-c2cccc(C(=O)O)c2)o1` gave TDP1 block inactive, Tb PGK inh inactive, FEN1 inh inactive, APEX1 inh inactive, Tb PFK inh-1 11µM, PI4K2A block inactive, TbPFK ATP 11µM and Tb PFK inh-2 12µM.
S=C(NCc1ccco1)N1CCN(c2cccc(Cl)c2)CC1 was read as TDP1 block inactive, Tb PGK inh inactive, FEN1 inh inactive, APEX1 inh inactive, Tb PFK inh-1 inconclusive, PI4K2A block inactive, TbPFK ATP 24µM and Tb PFK inh-2 inconclusive.
`CCC(=O)Nc1ccc(F)c(Cl)c1` gave TDP1 block inactive, Tb PGK inh inactive, FEN1 inh inactive, APEX1 inh inactive, Tb PFK inh-1 30µM, PI4K2A block inactive, TbPFK ATP inconclusive and Tb PFK inh-2 inconclusive.
Screening Cc1cc(C)c2c(=O)n(CC(=O)Nc3cccc(Cl)c3C)sc2n1 returned TDP1 block inactive, Tb PGK inh inactive, FEN1 inh inconclusive, APEX1 inh inactive, Tb PFK inh-1 4.8µM, PI4K2A block inactive, TbPFK ATP inconclusive and Tb PFK inh-2 6µM.
Screening COc1cc(CC#N)cc(OC)c1OC returned PI4K2A block inactive.
`ClC(Cl)(Cl)C(Cl)(Cl)Cl` gave TDP1 block inactive and APEX1 inh inactive.
CN1CCc2cc(O)cc3c2C1Cc1ccc(O)c(O)c1-3 (configuration not stated) was read as TDP1 block inactive and APEX1 inh inactive.
`CC(C)Br` gave TDP1 block inactive and APEX1 inh inactive.
`CCCN(CCC)C(=O)Cc1c(-c2ccc(Cl)cc2)nc2ccc(Cl)cn12` gave PI4K2A block inactive.
C=CC1CC=CCC1 (configuration not stated) was read as TDP1 block inactive and APEX1 inh inactive.
`COC(=O)[C@]1(C)CC[C@@]2(C)CC[C@@]3(C)C4=CC=C5C(=CC(=O)C(O)=C5C)[C@@]4(C)CC[C@@]3(C)C2C1` (some centres not stated) gave TDP1 block inactive[12.3 µM] and APEX1 inh inactive.
O=C(NCc1ccccc1)c1cccn(Cc2cccc(Cl)c2)c1=O was read as Tb PGK inh inactive, FEN1 inh inactive, APEX1 inh inactive, Tb PFK inh-1 inactive and PI4K2A block inactive.
Screening COc1cc2c(cc1O)C[C@H]1c3c(cc(OC)c(O)c3-2)CCN1C returned TDP1 block inactive and APEX1 inh inconclusive.
CCCCCCCCCC[n+]1cccc([C@@H]2CCCN2C)c1 was read as TDP1 block inactive and APEX1 inh inactive.
Screening Cc1ccc2c(c1)C1(CCN(CCc3nc(-c4ccccc4)oc3C)CC1)OC(=O)N2 returned TDP1 block inactive and APEX1 inh inactive.
For CCN(CC)CCOC(=O)c1ccc(N/C=C(/C#N)c2nc(-c3cc4ccccc4oc3=O)cs2)cc1 the results were Tb PGK inh inactive, FEN1 inh inconclusive, APEX1 inh inconclusive, Tb PFK inh-1 inconclusive, PI4K2A block inactive, TbPFK ATP inactive and Tb PFK inh-2 inconclusive.
Screening CCC(=O)OCCNc1cc(Sc2nc3ccccc3[nH]2)c2nonc2c1[N+](=O)[O-] returned TDP1 block inactive, Tb PGK inh inactive, FEN1 inh inactive, APEX1 inh inconclusive, Tb PFK inh-1 inconclusive, PI4K2A block inactive, TbPFK ATP 6µM and Tb PFK inh-2 9.5µM.
For CC(C(=O)c1ccccc1)N(C)C (configuration not stated) the results were PI4K2A block inactive.
COC(=O)c1[nH]c2ccc(C)cc2c1NC(=O)CN1CCCc2ccccc21 was read as TDP1 block inactive, Tb PGK inh inactive, FEN1 inh inconclusive, APEX1 inh inactive, Tb PFK inh-1 inconclusive, PI4K2A block inactive, TbPFK ATP inactive and Tb PFK inh-2 inconclusive.
For CC[C@H](CO)NC(=O)[C@H]1C=C2c3cccc4[nH]cc(c34)C[C@@H]2N(C)C1 the results were TDP1 block inactive and APEX1 inh inactive.
Screening Cc1ccc(N2C(=O)NC(=O)/C(=C\C=C\c3ccco3)C2=O)cc1C returned TDP1 block inactive, Tb PGK inh inactive, FEN1 inh inconclusive, APEX1 inh inactive, Tb PFK inh-1 inconclusive and PI4K2A block inconclusive.
For CC[N+](=O)[O-] the results were TDP1 block inactive and APEX1 inh inactive.
`O=C(CCCN1CCC2(CC1)C(=O)N(Cc1cccc(F)c1)CN2c1ccccc1)c1ccc(F)cc1` gave TDP1 block inactive and APEX1 inh inactive.
C(=C\c1ccccc1)/CN1CCN(CCOC(c2ccccc2)c2ccccc2)CC1 was read as TDP1 block inactive and APEX1 inh inactive.
Screening Cc1cccc(C)c1NCc1n[nH]c(=S)n1-c1ccccc1 returned TDP1 block inactive, Tb PGK inh inactive, FEN1 inh inactive, APEX1 inh inactive, Tb PFK inh-1 inconclusive, PI4K2A block inactive, TbPFK ATP 3µM and Tb PFK inh-2 7.6µM.
For O=C1NC(=O)c2c1c1c3ccccc3n3c1c1c2c2ccccc2n1C1CCC3O1 the results were TDP1 block inactive and APEX1 inh inactive.
COC(=O)C12CC3=CCC4C(=O)N(c5ccccc5)C(=O)C4C3Cc3ccccc3[C@@H]1CNC2=O (some centres not stated) was read as TDP1 block inactive and APEX1 inh inactive.
For Fc1ccc(NC(=S)Nc2ccccc2OC(F)F)cc1Cl the results were TDP1 block inactive, Tb PGK inh inactive, FEN1 inh inactive, APEX1 inh inactive, Tb PFK inh-1 inconclusive, PI4K2A block inactive, TbPFK ATP inactive and Tb PFK inh-2 inactive.
CCOC(=O)C/C(C)=N/NC(=O)CNc1cccc(Cl)c1C was read as TDP1 block inactive, Tb PGK inh inactive, FEN1 inh inactive, APEX1 inh inactive, Tb PFK inh-1 24µM, PI4K2A block inactive, TbPFK ATP inactive and Tb PFK inh-2 inactive.

From PubChem
